Each structure is given as a SMILES string. Several values for one entry are separate records, joined by “and”; a condition that tells them apart may be missing. Equal entries are not always repeated. Values without a mark were called inactive. Results filed as inconclusive are left out. Activity calls are given as the source filed them. Unless noted, calls come from the whole dose curve; as a rule, active = well fitted curve in the direction sought with a large enough effect; inconclusive = small, poorly fitted or top-dose-only effect, or another doubt; inactive = no such curve, though single readings can be large; an effect the other way counts as inactive or inconclusive.

The test system of assay [1] is Es-2. Briefly: Primary qHTS to identify gynecologic anti-cancer compounds using libraries of approved drugs and bioactive compounds (AID 1345084). Note: nearly all actives have a fitted effect of over 55% in size. Note: potency is the fitted concentration of half-maximal effect. To be noted: Gynecologic cancer cell panel viability, ATPlite luminescence, 48 h; series mostly up to 57.5 µM. In outline:
(§1)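 Measured: luminescence after ATPlite addition (15 min, RT). Exposure: 48 h, 37 C, 5% CO2.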

The subject of assay [2] is HeLa. The assay is described as above. To be noted: Gynecologic cancer cell panel viability, ATPlite luminescence, 48 h; series mostly up to 57.5 µM. In outline:
as §1

For assay [3], the system named is Hek293T. The assay is described as above. To be noted: Gynecologic cancer cell panel viability, ATPlite luminescence, 48 h, control line for the selectivity index; series mostly up to 57.5 µM. In outline:
as §1
(In ATP-based viability assays light output follows the ATP content of the culture.)

The subject of assay [4] is OV90. The assay is described as above. Particulars: Gynecologic cancer cell panel viability, ATPlite luminescence, 48 h; series mostly up to 57.5 µM. In outline:
as §1

For assay [5], the system named is PA-1. The description is as above. Particulars: Gynecologic cancer cell panel viability, ATPlite luminescence, 48 h; series mostly up to 57.5 µM. In outline: as §1
The test system of assay [6] is SKOV3. Described as above. To be noted: Gynecologic cancer cell panel viability, ATPlite luminescence, 48 h; series mostly up to 57.5 µM. The method, boiled down:
as §1

Assay [7] relates to Tov-21-G. Described as above. Particulars: Gynecologic cancer cell panel viability, ATPlite luminescence, 48 h; series mostly up to 57.5 µM. The method, boiled down:
as §1

For assay [8], the system named is Tov112D. The assay is described as above. To be noted: Gynecologic cancer cell panel viability, ATPlite luminescence, 48 h; series mostly up to 57.5 µM. In outline: as §1
A short description of assay [9]: Drug repurposing screens with cells derived from glioblastoma tumor samples (AID 1345199). For activity, negative = cell killing: % is set by controls: 0 for no effect and ±100 for the full control effect. Note: nearly all actives have a fitted effect of over 40% in size. Note: potency is the fitted concentration of half-maximal effect. To be noted: GBM patient neurospheres viability, ATP luminescence, 48 h. The method, boiled down: (§2)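 Four patient lines of CD133+ GBM neurospheres were screened at several concentrations; hits were retested in those lines plus three slower-growing GBM lines, using 48-hour treatment and ATP-based viability.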

Assay [10] has as its system astro. The description is as above. Particulars: viability, ATP luminescence, 48 h; series mostly up to 45.9 µM. In outline: as §2
Assay [11] in a line: qHTS assay to identify inhibitors of the type 1 interferon - major histocompatibility complex class I in skeletal muscle: Counter screen cell viability and HiBit confirmation (AID 1347412). Note: potency is the fitted concentration of half-maximal effect; nearly all actives have a fitted effect of over 60% in size. To be noted: iHSKM muscle cells + IFN-b, HiBiT or CellTiter-Glo, 24 h; Potency: HiBiT; Viability, at 45.9 µM (top of the series). In outline:
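After 24 h with human IFN-beta (4 ng/ml) and compound titrations (top 46 uM final, 1:3, 12 points), HLA-B HiBit myoblasts were lysed for either Nano-Glo HiBiT luminescence or CellTiter Glo viability on paired plates.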
A general note: In qHTS, concentration-response curves come from the screen itself.

Assay [12] addresses Nuclear receptor subfamily 1 group I member 2 (Rattus norvegicus) (UniProt Q9R1A7). Briefly: qHTS assay for small molecule activators of the rat pregnane X receptor (rPXR) signaling pathway (AID 651751; call rule not given here; note: 0% is about no effect). Particulars: rPXR reporter cells, luciferase (One-Glo), 24 h.
Assay [13] can be described thus: qHTS assay for small molecule activators of the human pregnane X receptor (PXR) signaling pathway (AID 720659; call rule not given here; note: 0% is about no effect).
In assay [14] the test system is JEG-3. The assay is described as follows: Primary qHTS to identify gynecologic anti-cancer compounds using libraries of approved drugs and bioactive compounds (AID 1345084). Note: nearly all actives have a fitted effect of over 55% in size. Note: potency is the fitted concentration of half-maximal effect. Particulars: Gynecologic cancer cell panel viability, ATPlite luminescence, 48 h; series mostly up to 57.5 µM. In outline:
as §1

Where [15] appears, read: at 45.9 µM (top of the series), tumour line B.
Setting [16] is: at 45.9 µM (top of the series), tumour line D.
[17] abbreviates: at 46 µM (top of the series), tumour line A.

Sequence of Nuclear receptor subfamily 1 group I member 2 (Rattus norvegicus) (Q9R1A7 whole entry, looked up): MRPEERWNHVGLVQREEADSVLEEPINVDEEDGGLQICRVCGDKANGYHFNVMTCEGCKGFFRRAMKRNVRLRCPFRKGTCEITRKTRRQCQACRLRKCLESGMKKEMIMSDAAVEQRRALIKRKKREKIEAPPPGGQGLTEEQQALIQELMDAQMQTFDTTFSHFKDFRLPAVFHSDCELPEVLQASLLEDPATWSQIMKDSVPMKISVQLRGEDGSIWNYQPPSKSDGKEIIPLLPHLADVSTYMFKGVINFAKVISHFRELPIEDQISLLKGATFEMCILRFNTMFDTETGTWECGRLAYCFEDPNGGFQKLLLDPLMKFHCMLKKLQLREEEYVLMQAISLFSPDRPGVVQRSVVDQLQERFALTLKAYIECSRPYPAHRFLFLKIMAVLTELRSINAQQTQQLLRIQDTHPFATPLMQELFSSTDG

Take `C[C@@H]1O[C@@H](O[C@H]2C[C@@H](O)[C@]3(CO)[C@H]4[C@H](O)C[C@]5(C)[C@@H](C6=CC(=O)OC6)CC[C@]5(O)[C@@H]4CC[C@]3(O)C2)[C@H](O)[C@H](O)[C@H]1O`: the Potency in assay [1] is 316 nM (active) and 141 nM (active); in assay [2] it was 224 nM (active) and 158 nM (active); in assay [3] it was 282 nM (active) and 178 nM (active); in assay [4] it was 447 nM (active) and 794 nM (active); in [5], 316 nM (active) and 141 nM (active); in assay [6] it was 251 nM (active) and 158 nM (active). In addition, the Potency in assay [7] was 251 nM (active) and 141 nM (active); in [8], 89.1 nM (active) and 100 nM (active); in assay [9] (tumour line A) it was 158 nM (active); in assay [9] (tumour line B), 112 nM (active); in [9] (tumour line D), 398 nM (active); in assay [10] it was 316 nM (active) and 89.1 nM (active). For the same molecule, the Potency in [11] is 70.1 nM (active) and 55.7 nM (active). Further, the max response in assay [12] is 0.133%. In addition, in assay [13], the result was inactive.
On to `CCN(CC)CCN1C(=O)CN=C(c2ccccc2F)c2cc(Cl)ccc21`, for which the Potency result in assay [1], in assay [2], in assay [3], in [4], in assay [5] and in assay [6] was “inactive” each time. For the same molecule, the Potency entry in [7] and in [8] was “inactive” in each case. In [9] (setting [15]), the activity, negative = cell killing is -20.2%. Moreover, the Potency in [9] (tumour line A) is 14100 nM (active).
As for `CC(=O)[C@H]1CC[C@H]2[C@@H]3CC[C@H]4C[C@](C)(O)CC[C@]4(C)[C@H]3CC[C@]12C`, the Potency entry in assay [1], in assay [2], in [3], in assay [4], in assay [5] and in [6] was “inactive” each time. Besides, the Potency entry in assay [7] and in assay [8] was “inactive” throughout. Further, the activity, negative = cell killing in [9] (setting [15]) is -20.7%.
With `Cc1ncc(CNC(=O)N(CCCl)N=O)c(N)n1`, the Potency entry in assay [1], in [2], in assay [3], in assay [5], in assay [6] and in [7] was “inactive” throughout. Further, the Potency result in assay [8] and in assay [10] was “inactive” throughout. Moreover, in assay [4], the Potency was 35.5 µM (active). In addition, the values for the activity, negative = cell killing in [9] (setting [15]), in assay [9] (setting [16]) and in [9] (setting [17]) were -2.44%, -2.73% and -26.1%, respectively.
For `COC[C@@H](NC(C)=O)C(=O)NCc1ccccc1`, the Potency result in assay [1], in assay [2], in assay [3], in assay [4], in [5] and in [6] was “inactive” each time. Also, the Potency entry in assay [7] and in assay [8] was “inactive” throughout.
Consider `CN(C)CCc1ccc(O)cc1`, for which the Potency result in assay [1], in assay [2], in assay [3], in assay [14], in assay [5] and in [6] was “inactive” in each case. Besides, the Potency result in assay [7], in assay [8] and in [10] was “inactive” each time. The activity, negative = cell killing is -0.64% in assay [9] (setting [15]) and -12.6% in assay [9] (setting [16]).
As to `CC[N+](CC)(CC)CC`, the Potency result in assay [1], in assay [2], in [3], in assay [4], in assay [5] and in assay [6] was “inactive” in each case. The Potency result in [7], in [8] and in [10] was “inactive” each time. Besides, the activity, negative = cell killing is -10.8% in assay [9] (setting [15]), -7.23% in assay [9] (setting [16]) and -23.7% in assay [9] (setting [17]).
In the case of `CN1C[C@H](CNC(=O)OCc2ccccc2)C[C@@H]2c3cccc4c3c(cn4C)C[C@H]21`, the Potency entry in [1], in assay [2], in assay [3], in assay [14], in assay [4] and in assay [5] was “inactive” in each case. Moreover, the Potency result in assay [7] and in assay [8] was “inactive” throughout.
`CC1OC(C)OC(C)O1` (configuration not stated): the Potency entry in assay [1], in assay [2], in assay [3], in assay [4], in assay [5] and in assay [6] was “inactive” each time. For the same molecule, the Potency result in [7], in assay [8] and in assay [10] was “inactive” throughout. Besides, the activity, negative = cell killing in [9] (setting [15]) is 0.183% and 0.957%; in [9] (setting [16]), -11.1% and -5.15%; in assay [9] (setting [17]), -20.8% and 1.27%.

Values taken from PubChem BioAssay (NCATS).
